Source: PubChem (several laboratories)
A1 inh – inhibitors of the anti-apoptotic protein A1, read as caspase activation; MEF A1-2A-BIM cells, Caspase-Glo 3/7 luminescence, 3 h; percent of clofoctol response, vehicle zero; caspase activation, % (no concentration beside the values); 0.066% of 330,000 active; AID 2462;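 active = over half of replicate activation scores above 10%, or exactly half above 10 with the replicate mean above 10; inconclusive = replicate mean below 10 yet half the replicates above 10; inactive = over half of replicates below 10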
CSC inhib – cancer stem cell inhibition | cancer stem cell-like cells viability, luminescence | inhibition, % at 7.5 µM | 1.1% of 300,000 active | AID 2717; in the data active = inhibition above about 75%; inconclusive = no clear call, values can overlap the other calls; tested in HMLE shEcad cells
Mdm2 MdmX PPI – inhibitors of human Mdm2/MdmX interaction; O15151+Q00987; SaOS-2 split-luciferase Mdm2/MdmX complementation, luminescence; inhibition, % at 8 µM; 3% of 330,000 active; AID 485346;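 active = inhibition of at least 50% at 8 µM in the primary screen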
Target sequence (O15151 whole entry, looked up): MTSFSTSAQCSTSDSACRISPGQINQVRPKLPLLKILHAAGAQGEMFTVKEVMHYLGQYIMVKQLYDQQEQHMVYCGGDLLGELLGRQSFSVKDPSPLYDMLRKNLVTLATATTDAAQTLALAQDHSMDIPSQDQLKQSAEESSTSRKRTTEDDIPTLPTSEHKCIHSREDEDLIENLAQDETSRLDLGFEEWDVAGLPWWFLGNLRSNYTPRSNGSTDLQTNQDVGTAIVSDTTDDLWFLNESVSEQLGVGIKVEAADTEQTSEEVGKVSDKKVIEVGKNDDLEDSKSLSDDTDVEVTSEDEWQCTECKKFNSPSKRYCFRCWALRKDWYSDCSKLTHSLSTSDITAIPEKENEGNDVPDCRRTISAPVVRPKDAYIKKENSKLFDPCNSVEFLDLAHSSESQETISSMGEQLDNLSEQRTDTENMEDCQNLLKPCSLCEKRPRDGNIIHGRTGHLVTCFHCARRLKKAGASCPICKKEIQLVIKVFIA
Target sequence (Q00987 whole entry, looked up): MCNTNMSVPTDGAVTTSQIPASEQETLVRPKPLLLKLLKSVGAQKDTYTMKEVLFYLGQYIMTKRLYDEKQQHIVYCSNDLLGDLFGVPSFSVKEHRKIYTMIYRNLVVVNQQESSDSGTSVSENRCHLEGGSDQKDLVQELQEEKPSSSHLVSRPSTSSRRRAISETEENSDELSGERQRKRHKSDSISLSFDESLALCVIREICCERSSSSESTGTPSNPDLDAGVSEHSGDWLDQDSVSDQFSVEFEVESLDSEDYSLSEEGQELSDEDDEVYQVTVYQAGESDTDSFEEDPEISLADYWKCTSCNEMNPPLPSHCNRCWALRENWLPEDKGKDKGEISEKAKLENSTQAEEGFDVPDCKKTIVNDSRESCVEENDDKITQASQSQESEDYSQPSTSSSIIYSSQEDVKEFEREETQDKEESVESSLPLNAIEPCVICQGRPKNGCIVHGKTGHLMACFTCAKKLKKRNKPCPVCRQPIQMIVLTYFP
Beta apoptosis – beta cell apoptosis inhibition; INS-1E cytokine-induced death, ATP luminescence, 48 h; percent of positive-control rescue, neutral wells zero; protection from apoptosis, % (no concentration beside the values); 0.8% of 300,000 active;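 active = Every replicate reaches about 75%, or at least half do and their mean reaches it too, limit read from the data; inconclusive = At least half of replicates reach the limit but their mean does not; inactive = Under half of replicates reach the limit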;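 also: higher means more ATP so stronger rescue from cytokine killing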
aSyn UTR inh – MLPCN primary screen, SNCA 5' untranslated region; 0.82% of 300,000 active; AID 1813; inhibition, % (tested at 7.5 µM); alpha-synuclein 5'UTR reporter, inhibitor activity; in the data active = inhibition above about 60%; inconclusive = no clear call, values can overlap the other calls;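 also: H4 neuroglioblastoma cells stably carrying SNCA 5'UTR luciferase fusion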
Mdm2 MdmX conf – human Mdm2/MdmX binding inhibition, confirmed; shares compounds with Mdm2 MdmX PPI; luminescent assay; inhibition, % at 8 µM; 55% of 10,000 active; in the data active = inhibition above about 40%
Full FLuc ctr – full-length luciferase inhibition in Mdm2/MdmX counter-screen. 77% of 6,200 active. shares compounds with Mdm2 MdmX PPI. SaOS-2 full-length luciferase counterscreen, luminescence. inhibition, % at 8 µM;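 active = mean inhibition at 8 µM reaching about 37%, which flags the compound as non-specific, limit read from the data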;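 also: p53-null SaOS-2 cells with luciferase driven by a doxycycline-inducible promoter; compound on cells about two nights before reading with doxycycline added after day one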
Numbers stand for hits; i = inactive; ? = inconclusive; nt = no result given; + = active, no number. Most compounds without a hit are left out; they make up all but 4.1% or so of the library.

SMILES | A1 inh | CSC inhib | Mdm2 MdmX PPI | Beta apoptosis | aSyn UTR inh | Mdm2 MdmX conf | others
COc1ccc(OCC(=O)Nc2cc(OC)ccc2N2CCCCC2)cc1 | i | nt | i | i | i | nt
Cc1ccccc1C(=O)N1CCC(C(=O)N(CC(C)C)c2c(N)n(Cc3ccccc3)c(=O)[nH]c2=O)CC1 | i | i | i | i | i | nt
COC(=O)N1C(=O)[C@@](Cc2ccccc2)(c2ccccc2)N1C(=O)OC | i | i | 61.4 | i | i | 50.2 | Full FLuc ctr=57.3
Cc1ccc2c(c1)c1ncnc(N3CCOCC3)c1n2C | i | i | i | i | i | nt
C[C@H]1Oc2ccccc2C(=O)C1C(=O)c1ccccc1 (some centres undefined) | i | i | i | i | i | nt
COc1ccc(NC(=O)c2cc3c(=O)n(C)c4ccccc4c3n2C)cc1Cl | i | i | 62 | i | i | i
CCOC(=O)C1=CNS(=O)(=O)NC1CCc1ccccc1 (centres undefined) | nt | nt | i | nt | nt | nt
CN1CCN(S(=O)(=O)c2ccc(C(F)(F)F)cc2)C(c2ccccc2)C1 (centres undefined) | nt | nt | i | nt | nt | nt
CN(c1ncnc(N)c1[N+](=O)[O-])C1CCS(=O)(=O)C1 (centres undefined) | i | i | 51 | i | i | 44 | Full FLuc ctr=40
O=C(Nc1cc(Cl)ccc1O)c1snnc1-c1ccccc1 | i | i | 93 | i | i | 58 | Full FLuc ctr=i
C=CCOc1ccccc1CN(C(=O)CCl)c1ccc2c(c1)OCO2 | i | i | 90 | i | i | 81 | Full FLuc ctr=i
Cc1nc2ccccc2c(N)c1C(=O)/C=C/c1ccccc1 | i | i | 76 | i | i | i | Full FLuc ctr=75
COc1ccc(NC(=O)CN(C)C(=O)c2c(-c3c(F)cccc3Cl)noc2C)cc1 | i | i | i | nt | i | nt
Cc1ccc(-n2c(SCC(=O)O)nc3sc4c(c3c2=O)CCCC4)cc1 | i | i | i | i | i | nt
Cc1c(CCC(=O)NCC(=O)NCC(=O)O)c(=O)oc2cc3oc4c(c3cc12)CCCC4 | i | i | i | i | i | nt
NC(N)=N/N=C/c1ccc(OS(=O)(=O)c2ccccc2)cc1 | i | i | 57.2 | i | i | i | Full FLuc ctr=81.8
O=C(Nc1cccc(Cl)c1)Nc1cccc(Cl)c1 | i | i | i | i | i | nt
CCN1CCc2c(sc(NC(=O)c3ccc(S(=O)(=O)N4CCCC4)cc3)c2C(=O)NC)C1 | i | i | 82.8 | nt | i | i
Cc1ccc(Cl)cc1NC(=O)c1cc2ccccc2cc1O | i | i | 92.7 | 103.8 | i | 96.5 | Full FLuc ctr=51.7
COc1ccc(-c2noc(CN3CCN(C(=O)c4cccs4)CC3)n2)c(OC)c1OC | i | i | i | i | i | nt
O=C(c1ccccc1)c1c(-c2ccccc2)[nH]n(-c2ccccc2)c(=O)c1=O | i | i | i | nt | i | nt
Cc1cc(C)nc(N/C(=N\S(=O)(=O)Cc2ccccc2)Nc2ccccc2Br)n1 | i | i | 52 | i | i | 55 | Full FLuc ctr=104
Cc1cc(N2O[C@]34C=C[C@]25C[C@@H](O)CC[C@]5(C)C3CC[C@]2(C)[C@@H]([C@H](C)/C=C/[C@H](C)C(C)C)CC[C@H]24)no1 (some centres undefined) | nt | nt | 91 | nt | nt | i
COc1cccc(C(=O)/C=C/c2ccc(OCC#N)c(OC)c2)c1 | i | i | 96.4 | i | i | 42.6 | Full FLuc ctr=42.5
CCCCC(=O)NC(c1ccc(N(CC)CC)cc1)c1ccc2cccnc2c1O (centres undefined) | i | + | 83 | 89 | 68 | 86 | Full FLuc ctr=i
SMILES | A1 inh | CSC inhib | Mdm2 MdmX PPI | Beta apoptosis | aSyn UTR inh | Mdm2 MdmX conf | others
Nc1cc(C(=O)OCC(=O)NNC(=O)c2cccs2)ccc1Cl | i | i | i | i | i | nt
CCS(=O)(=O)CCSc1nc2ccccc2s1 | i | i | i | i | i | nt
CN(C)C(CNC(=O)C1CCN(C(=O)/C=C/c2ccccc2)CC1)c1ccccc1 (centres undefined) | i | i | i | i | i | nt
CC(=O)Nc1ccc(Cc2ccc3[nH]c(=O)cc(C)c3c2)cc1 | i | i | 68 | i | i | 41 | Full FLuc ctr=69
O=C(c1ccc(Cl)cc1)C(CN1CCCCC1)c1ccccc1 (centres undefined) | i | 95 | 94 | 91 | i | 55 | Full FLuc ctr=42
Cc1cccc(NC(=O)c2cc(-c3ccc(C)c(C)c3O)n[nH]2)c1 | i | i | 53 | i | i | i
O=C(CN1C(=O)S/C(=C\C=C\c2ccccc2)C1=O)N1CCCCC1 | i | i | i | i | i | nt
CN1CCc2c(sc(NC(=O)c3ccc(S(=O)(=O)N4CCc5ccccc54)cc3)c2C(N)=O)C1 | i | 82 | 96 | i | i | 83 | Full FLuc ctr=i
CN(C)CCCNc1ncnc2c1cnn2Cc1ccccc1Cl | nt | nt | i | nt | i | nt
Cc1nn(C(C)C(=O)NCCCc2ccccc2)c(=O)c2nn(-c3ccccc3)c(C)c12 (centres undefined) | i | i | i | i | i | nt
CCc1nnc(NS(=O)(=O)c2ccc(NC(=O)c3cccc(OC)c3)cc2)s1 | i | i | i | i | i | nt
COC(=O)c1ccc(C23CC4(C2)[C@H](CN(Cc2cccnc2)[C@@H]4c2ccccc2)C3c2ccc(C(F)(F)F)cc2)cc1 (some centres undefined) | i | i | i | i | i | nt
COc1ccc(C(OCC(O)CNCCc2ccc(S(N)(=O)=O)cc2)c2ccc(OC)cc2)cc1 (centres undefined) | i | i | i | i | i | nt
Cc1sc2nc(-c3ccccn3)[nH]c(=O)c2c1-c1ccccc1 | i | i | 57 | i | nt | i
O=C(Nc1nc2cc(Cl)ccc2s1)C1CCCN(S(=O)(=O)c2cccc3cccnc23)C1 (centres undefined) | i | i | 57.8 | i | i | i
CCc1ccc(-c2nc(-c3ccncc3)no2)cc1 | i | i | i | i | nt | nt
Cc1ccc2cc(CN(c3ccccc3)S(=O)(=O)c3ccccc3)c(=O)[nH]c2c1 | i | i | i | i | i | nt
O=C(NCC1COc2ccccc2O1)c1ccc(NC(=O)C(c2ccccc2)c2ccccc2)cc1 (centres undefined) | i | i | 63 | i | i | 45 | Full FLuc ctr=55
COc1ccccc1-c1sc2cc3c(cc2c1-c1ccc(OCCN2CCCCC2)cc1)OCO3 | i | nt | 98 | i | nt | 42 | Full FLuc ctr=39
Cc1ccc(C(C)C)c(OCc2ccc(C(=O)N/N=C/c3ccc(O)c(O)c3)cc2)c1 | i | 109 | 53 | i | i | i
Nc1nnc(N)c2ccccc12 | i | i | i | i | i | nt
Cc1ccc(CNC(=O)CCn2cc(-c3ccc(C)cc3)nc2CCN)cc1 | i | i | i | i | nt | nt
CCOc1ccccc1NC(=O)Nc1ccc2c(c1)OCO2 | i | i | i | i | i | nt
